For the first assay, the target named is T1, ETS1 (UniProt P14921).
T1 sequence: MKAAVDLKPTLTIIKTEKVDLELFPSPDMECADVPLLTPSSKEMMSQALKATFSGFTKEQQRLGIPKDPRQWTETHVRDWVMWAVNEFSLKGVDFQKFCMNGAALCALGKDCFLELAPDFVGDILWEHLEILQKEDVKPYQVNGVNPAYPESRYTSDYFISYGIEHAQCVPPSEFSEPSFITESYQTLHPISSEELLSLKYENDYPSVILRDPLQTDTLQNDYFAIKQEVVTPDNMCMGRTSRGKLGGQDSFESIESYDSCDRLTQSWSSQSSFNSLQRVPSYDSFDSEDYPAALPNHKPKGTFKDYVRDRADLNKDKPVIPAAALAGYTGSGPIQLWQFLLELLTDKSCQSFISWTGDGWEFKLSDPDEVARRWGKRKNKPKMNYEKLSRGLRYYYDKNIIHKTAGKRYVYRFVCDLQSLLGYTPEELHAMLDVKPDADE
Briefly: ETS1 binding intensity (PBM fluorescence), ETS1 alone (arbitrary fluorescence units); higher = stronger binding. The following applies: ETS1 concentration 1 nM; RUNX1 concentration 0 nM.
As to GAGAATGAAGAGGAAATGTGGGGACAGACAGAACTG, the ETS1 binding intensity was 1060.

CCGGGAGGGACGGAGGATGTGTGGTTCTGTCTCCTT registered an ETS1 binding intensity of 673.

For the sequence CCAGGATGTAGTTTGGCCACTATTGAGTGGTTTGTT, the ETS1 binding intensity was found to be 448.

Sequence TTCTTGTTTCCTGTCAAGGGAGGCTCTGACCACCTC registered an ETS1 binding intensity of 728.

As for AGCGGTGTTTCAGGATGTGAGGGCCCGCAGGAGCCG, the ETS1 binding intensity stood at 666.

GCTAAAGGAAGCTCTGTACAGCTGTGGTAAGGTGGC displayed an ETS1 binding intensity of 552.

The sequence CGGGCCCGACGGAAACCATGTTTGTGGCTCGCAGCA registered an ETS1 binding intensity of 744.

GTTTCAGTATTTCCTGGTGCGGCGTACCACACCTAC had an ETS1 binding intensity of 620.

AGACCCGGACCGGAACCTTGGCGCGGTGACGCTAGT had an ETS1 binding intensity of 1050.

In turn, TTTCCAGAGGATGTAGCTTCTGCGGGAGAGCTTCAA had an ETS1 binding intensity of 546.

Take AAGCTTCCTGGCCCTTTAAAAATGGCGGTTCCGCAC: the ETS1 binding intensity came to 519.

GCCTGCGCTCTTTCCGGTAGCCACAGCCTCGTCTAA: the ETS1 binding intensity stood at 1290.

For CCGTGTCAGTGAGGATGTGGGCTGCCGGGCTGGGCG, the ETS1 binding intensity came out at 491.

For TGGATGGCGGCGGATACTGCCCATGCCGCAAGGCCG, the ETS1 binding intensity came to 464.

As for ATACATACAGGATGACATTTGTCCTGTGGGCACCAG, the ETS1 binding intensity is 495.

Sequence CGGCACCCTCCTTCCTCCCTGCCAACCGCCTCCACC yielded an ETS1 binding intensity of 556.

In turn, ATGTGCGTGTGCACAGGAAAACCACTGCCAGTATTT showed an ETS1 binding intensity of 756.

On to AGCGCTTCCCCTTCCGCTGCCGCAGCCGCCGCCTCC, for which the ETS1 binding intensity stood at 498.

Sequence CAGGGAAGTTCGAACTGGGCGGGGCCCACCGCAGTT yielded an ETS1 binding intensity of 336.

Sequence TGAATATTCTTCCGCACGTACCCACATGGCTCACTT showed an ETS1 binding intensity of 486.

Take GCAGGCGTGCGCTTCCGCTCCAACCCGCGCACTTCG: the ETS1 binding intensity amounted to 1110.

Sequence TTGGTGGCTTCCTGCCCAGGAGACCACACCCAGCTT showed an ETS1 binding intensity of 540.

Turning to GCTTACGTCACGTCCGGCGCCTGCGGCCCACCCCTC, the ETS1 binding intensity was found to be 592.

As to GGATGGCGGAAGAGGCGGCTGAGGCCGCAGGACGTG, the ETS1 binding intensity worked out at 4630.

In turn, CCAGGGGCACACCGGAACCCACACCTGAAATCACAG registered an ETS1 binding intensity of 647.

In the case of GGCGCCTCTTTCCGCCCCCGCCCACAATCGAGCGCA, the ETS1 binding intensity worked out at 535.

The sequence CCCGCTTCCGCGTTTTACTCGGTGCCCGCAGCGCCG returned an ETS1 binding intensity of 445.

GACTGAGATTTCCTGCCAGCAACCACATGGCTTGTC showed an ETS1 binding intensity of 512.

For the sequence GGCGGAACTTGTGCGTACGCTGGAAAACCGCTGGGG, the ETS1 binding intensity came to 385.

For GCTATCGAGCTTCCTGCAGCGGTGGCCACCCGAGCA, the ETS1 binding intensity is 482.

Take CCTGTCTGCTTCCGCCCGGCTTCGGCCCACAGTCAA: the ETS1 binding intensity was found to be 511.

TCCCGAGAGTGCGGCGGAAACCACGCGGCGCCGCCG registered an ETS1 binding intensity of 1360.

Turning to TCTTTTTATTTCCTGTGCAGTCTCGCCCACAGCACT, the ETS1 binding intensity amounted to 1070.

On to TTCTCCACTTCCTTCTTTACCTCACCTACCACATAA, for which the ETS1 binding intensity amounted to 568.

The sequence AGTTGCTAAGGAAATGACTGCCCGCAGCGCCTGGCC returned an ETS1 binding intensity of 423.

GCAGGACTCCAGGAAGCCCGCGCAGCCGCAAAAAGC: the ETS1 binding intensity worked out at 597.

The sequence GCTATCCCCGCCCCTTCCTGTGGGCTGGCGCCCGAT gave an ETS1 binding intensity of 482.

CAGCCCTCTTCCTGCCTGTCTGTGGCTGGTGAGGTT had an ETS1 binding intensity of 597.

Sequence CTCTTCCAGGAAGCCTTCCCTGACCACTGCTTGCTC displayed an ETS1 binding intensity of 396.

For the sequence GCAGGAAACGCTTTCTTAACACTATGTGGGTGAGGT, the ETS1 binding intensity is 763.

A further assay deals with T1, ETS1. Briefly: ETS1 binding intensity (PBM fluorescence) in presence of RUNX1, normalised to ETS1-only experiment (arbitrary fluorescence units); higher = stronger binding. The following applies: ETS1 concentration 1 nM; RUNX1 concentration 25 nM.
Take GAGAATGAAGAGGAAATGTGGGGACAGACAGAACTG: the ETS1 binding intensity worked out at 1170.

Regarding CCGGGAGGGACGGAGGATGTGTGGTTCTGTCTCCTT, the ETS1 binding intensity was found to be 553.

On to CCAGGATGTAGTTTGGCCACTATTGAGTGGTTTGTT, for which the ETS1 binding intensity worked out at 502.

Turning to TTCTTGTTTCCTGTCAAGGGAGGCTCTGACCACCTC, the ETS1 binding intensity came out at 753.

Turning to AGCGGTGTTTCAGGATGTGAGGGCCCGCAGGAGCCG, the ETS1 binding intensity worked out at 837.

GCTAAAGGAAGCTCTGTACAGCTGTGGTAAGGTGGC: the ETS1 binding intensity was found to be 792.

With CGGGCCCGACGGAAACCATGTTTGTGGCTCGCAGCA, the ETS1 binding intensity was 699.

Take GTTTCAGTATTTCCTGGTGCGGCGTACCACACCTAC: the ETS1 binding intensity turned out to be 566.

For the sequence AGACCCGGACCGGAACCTTGGCGCGGTGACGCTAGT, the ETS1 binding intensity turned out to be 975.

TTTCCAGAGGATGTAGCTTCTGCGGGAGAGCTTCAA: the ETS1 binding intensity is 584.

In the case of AAGCTTCCTGGCCCTTTAAAAATGGCGGTTCCGCAC, the ETS1 binding intensity came out at 714.

In the case of GCCTGCGCTCTTTCCGGTAGCCACAGCCTCGTCTAA, the ETS1 binding intensity worked out at 1220.

Turning to CCGTGTCAGTGAGGATGTGGGCTGCCGGGCTGGGCG, the ETS1 binding intensity worked out at 753.

Take TGGATGGCGGCGGATACTGCCCATGCCGCAAGGCCG: the ETS1 binding intensity worked out at 532.

As to ATACATACAGGATGACATTTGTCCTGTGGGCACCAG, the ETS1 binding intensity was 515.

As to CGGCACCCTCCTTCCTCCCTGCCAACCGCCTCCACC, the ETS1 binding intensity stood at 696.

For the sequence ATGTGCGTGTGCACAGGAAAACCACTGCCAGTATTT, the ETS1 binding intensity is 789.

With AGCGCTTCCCCTTCCGCTGCCGCAGCCGCCGCCTCC, the ETS1 binding intensity stood at 466.

As to CAGGGAAGTTCGAACTGGGCGGGGCCCACCGCAGTT, the ETS1 binding intensity is 488.

For TGAATATTCTTCCGCACGTACCCACATGGCTCACTT, the ETS1 binding intensity amounted to 337.

As to GCAGGCGTGCGCTTCCGCTCCAACCCGCGCACTTCG, the ETS1 binding intensity is 1100.

Turning to TTGGTGGCTTCCTGCCCAGGAGACCACACCCAGCTT, the ETS1 binding intensity turned out to be 486.

With GCTTACGTCACGTCCGGCGCCTGCGGCCCACCCCTC, the ETS1 binding intensity is 506.

Take GGATGGCGGAAGAGGCGGCTGAGGCCGCAGGACGTG: the ETS1 binding intensity came out at 4800.

With CCAGGGGCACACCGGAACCCACACCTGAAATCACAG, the ETS1 binding intensity was 739.

Turning to GGCGCCTCTTTCCGCCCCCGCCCACAATCGAGCGCA, the ETS1 binding intensity worked out at 399.

Regarding CCCGCTTCCGCGTTTTACTCGGTGCCCGCAGCGCCG, the ETS1 binding intensity turned out to be 389.

Consider GACTGAGATTTCCTGCCAGCAACCACATGGCTTGTC, for which the ETS1 binding intensity is 577.

Regarding GGCGGAACTTGTGCGTACGCTGGAAAACCGCTGGGG, the ETS1 binding intensity came out at 545.

Regarding GCTATCGAGCTTCCTGCAGCGGTGGCCACCCGAGCA, the ETS1 binding intensity amounted to 418.

For the sequence CCTGTCTGCTTCCGCCCGGCTTCGGCCCACAGTCAA, the ETS1 binding intensity came to 441.

Turning to TCCCGAGAGTGCGGCGGAAACCACGCGGCGCCGCCG, the ETS1 binding intensity amounted to 1570.

For TCTTTTTATTTCCTGTGCAGTCTCGCCCACAGCACT, the ETS1 binding intensity was determined as 1030.

Consider TTCTCCACTTCCTTCTTTACCTCACCTACCACATAA, for which the ETS1 binding intensity came to 544.

As to AGTTGCTAAGGAAATGACTGCCCGCAGCGCCTGGCC, the ETS1 binding intensity was 929.

Regarding GCAGGACTCCAGGAAGCCCGCGCAGCCGCAAAAAGC, the ETS1 binding intensity is 1350.

Turning to GCTATCCCCGCCCCTTCCTGTGGGCTGGCGCCCGAT, the ETS1 binding intensity stood at 489.

Consider CAGCCCTCTTCCTGCCTGTCTGTGGCTGGTGAGGTT, for which the ETS1 binding intensity came to 431.

CTCTTCCAGGAAGCCTTCCCTGACCACTGCTTGCTC: the ETS1 binding intensity turned out to be 505.

As for GCAGGAAACGCTTTCTTAACACTATGTGGGTGAGGT, the ETS1 binding intensity is 691.
